# Screens: PubChem, National Center for Advancing Translational Sciences (NCATS)
# Shiga toxin inh: A qHTS for Small Molecule Inhibitors of Shiga Toxin. hit rate 9.2% among 290,000. AID 2315, 2010. Vero cells, Shiga toxin protein synthesis inhibition reporter. inhibition, % at 38.7 µM; in the data active = inhibition mostly above about 28%, no sharp cut-off; inactive = mostly below about 43%; also: 0% is about no effect
# HCMV inh: qHTS Assay for inhibitors of the human cytomegalovirus (HCMV); HFF cells, HCMV-luciferase reporter, 72 h; hits give low values; activity change, negative = inhibition, % at 57.5 µM; hit rate 4.5% among 410,000; AID 1259415, 2018; in the data active = activity change below about -60%; inconclusive = no clear call, values can overlap the other calls; inactive = above about -39%; also: % is scaled to controls: 0 for no effect and ±100 for the full control effect
#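 Luciferase read-out from HCMV-luciferase-infected HFFs (MOI 1 PFU/cell) 72 h post infection at 37C; compounds added after 16 h cell attachment; activity normalized between buffer-only basal and Salinomycin (10uM) inhibitor controls.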
# Pf growth 48h: Primary qHTS for delayed death inhibitors of the malarial parasite plastid, 48 hour incubation | P. falciparum luciferase growth in erythrocytes, 48 h | Potency, µM (series often up to 28.7 µM), for inactives: top-dose activity change, negative = inhibition, actives largely listed as inhibitors | hit rate 5.9% among 310,000 | AID 504832, 2011; also: potency is read from the fitted curve at half-maximal effect; % is scaled to controls: 0 for no effect and ±100 for the full control effect
#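 Parasite viability was followed by luminescence of a genomically integrated firefly luciferase. Cultures held 0.1% parasitemia at 2% hematocrit (final), incubated under 5% CO2 at 37 C.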
# Pf growth 96h: Primary qHTS for delayed death inhibitors of the malarial parasite plastid, 96 hour incubation; Potency, µM (titrated, usually from 28.7 µM), for the others: at the top dose activity change, negative = inhibition, most hits filed as inhibitors; AID 504834, 2011; P. falciparum luciferase reporter growth, 96 h; hit rate 6.9% among 320,000; also: potency is read from the fitted curve at half-maximal effect; % is scaled to controls: 0 for no effect and ±100 for the full control effect
#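 Two-generation exposure (96 h) targets delayed-death phenotype. Reporter parasites carrying integrated firefly luciferase, in red cells at 2% hematocrit and 0.05% parasitemia final, kept at 37 C, 5% CO2; luminescence loss indicates inhibition.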
# Cycloheximide cs: Cycloheximide Counterscreen for Small Molecule Inhibitors of Shiga Toxin; cell reporter, cycloheximide protein synthesis inhibition counterscreen; max response, %; hit rate 12% among 300,000; in the data active = max response mostly above about 13%, no sharp cut-off; inactive = mostly below about 14%; also: read at 38.3 µM for the half of the compounds with a filed dose; 0% is about no effect
# Numbers without * were called inactive; u = inconclusive; x = not tested or not shown; [ ] = dose if it differs, or a comment. A selection: hits, their analogues and other compounds. The true share with any hit is near 20%. Unless noted, calls follow the shape of the dose curve; as a rule, active = well fitted inhibition curve with a large enough effect; inconclusive = small, poorly fitted or top-dose-only effect, or another doubt; inactive = no such curve, though single readings can be large or run the other way.
SMILES,Shiga toxin inh,HCMV inh,Pf growth 48h,Pf growth 96h,Cycloheximide cs
CCOC(=O)N1CCN(C(=O)CSCc2ccc(Cl)cc2)CC1,17,32,36%,186%,4
Cc1ccc(C#CC(C)(O)C(C)(C)C)cn1 (configuration not stated),15,-28,u,4%,17
Cc1cccc(CC(=O)N2CCC(n3nccc3NC(=O)C3CC3)CC2)c1,14,5,0%,-37%,10
CCCCCCN1C=CC(=C/C=C(\C#N)C(=O)OCC)C=C1,-23,-17,10µM*,13µM*,4
CN1C[C@]2(CCN3CCCC(C)(C)[C@@H]32)c2ccccc21,x,18,x,x,x
Cc1ccc(CCSc2ccc(F)cc2)cn1,64*,-13,22%,u,15*
Cc1cccc(NC(=S)NNC(=O)c2ccccc2Br)c1,78*,29,0%,64%,20*
COc1ccc(NC2=CC(=O)CC(c3ccccc3)C2)cc1 (configuration not stated),-8,-25,u,19%,22*
O=C(O)Cn1cc(/C=c2/sc3nc4ccccc4n3c2=O)c2ccccc21,115*,4,269%,-13%,37*
Cc1ccc(Cn2cc(C=O)c(-c3ccc(F)cc3)n2)cc1,31*,-5,10%,5%,23*
O=c1ccn([C@@H]2O[C@H](CNS(=O)(=O)c3csc(-c4ccno4)c3)[C@@H](O)[C@H]2O)c(=O)[nH]1,x,-2,x,x,x
Cn1c(-c2ccc(Cl)cc2)cnc1N,20,-6,u,x,10
COC(=O)c1cccc(NC(=S)NCc2ccc(Cl)cc2)c1,-2,-33,-24%,-23%,-1
COc1cc(C(=O)Nc2nc3ccccc3[nH]2)ccc1OC(F)F,62*,-14,139%,-67%,39*
CN(C(=O)COC(=O)c1ccc(C(C)(C)C)cc1)C1CCS(=O)(=O)C1 (configuration not stated),x,-35,u,-1%,x
Cc1cccc(C(=O)N2CCC(=O)N([C@H](COCc3ccccc3)Cc3ccccc3)CC2)c1,-4,-5,x,x,-2
Clc1ccc(Nc2nc(-c3ccncc3)cs2)cc1,x,7,x,x,x
C(=N/n1c2ccccc2c2ccccc21)/c1ccco1,10,43,22%,x,10
O=C(Cc1ccc2c(c1)CCCC2)Nc1ccccc1Br,-14,-17,3.7µM*,2.6µM*,14
CC(=O)c1cccc(NC(=O)c2onc(C)c2Cl)c1,24,27,x,u,17*
Cc1cc2c(cc1NS(=O)(=O)c1ccc(NC(=O)CC(C)C)cc1)n(C)c(=O)c(=O)n2C,x,-11,x,x,x
CCN(Cc1ccccc1)C(=O)Cn1c(=O)n(-c2ccc(Cl)cc2)c(=O)c2c(C)c(C(=O)N(C)C)sc21,x,-15,x,x,x
CC(C)(C)Cc1cc(N)on1,-8,-16,-28%,7%,14
O=C(c1ccc([N+](=O)[O-])cc1)n1nc(-c2ccccc2)nc1NCc1ccc(F)cc1,37*,28,-6%,194%,17*
Cn1c(=O)c2c(nc(N3CCCCC3)n2CC(O)COc2ccccc2)n(C)c1=O (configuration not stated),-12,20,0%,u,-4
SMILES,Shiga toxin inh,HCMV inh,Pf growth 48h,Pf growth 96h,Cycloheximide cs
CCOc1ccc2[nH]c3c(N4CCc5ccccc5C4)ncnc3c2c1,14,9,u,13µM*,8
COc1ccc(Nc2nc(N)nc(CSc3nc4ccccc4s3)n2)cc1,x,-21,x,x,x
CCCCCCCOc1ccc(OC(=O)c2cccnc2)cc1,-4,-6,x,u,-2
CC(=O)C1(C)C(=O)N(c2ccc(F)cc2)C(=O)N1c1ccc(F)cc1 (configuration not stated),x,-34,x,x,x
CCc1ccc(OCC(=O)O/N=C(\N)c2ccncc2)cc1,76*,33,54%,u,62*
CCn1cc(Cl)c(C(=O)Nc2nccs2)n1,32*,-33,76%,81%,33*
Cc1ccc(C(=O)Nc2ccc(F)cc2)cc1S(=O)(=O)N1CCCCCC1,x,-101*,x,x,x
COc1ccc(CN2C(=O)C(n3cccc3)c3cc(F)ccc32)cc1 (configuration not stated),x,-18,x,x,x
COc1ccc(CNC(=O)C2CCN(C(=O)c3ccc(-n4ccc5ccccc54)s3)CC2)cc1,x,4,x,x,x
Cc1cccc(Cn2c(SCc3ccc(C(=O)NCc4ccccc4)cc3)nc3cccnc32)c1,x,-16,x,x,x
Cn1c(CN2CCCCC2)nc2cc(NS(=O)(=O)c3ccc(Cl)cc3)ccc21,-8,-19,-17%,25%,-3
O=C(/C=C/c1ccc(S(=O)(=O)N2CCOCC2)cc1)Nc1cc(F)ccc1F,x,42,x,x,x
CC(=O)NCCc1ccc(S(=O)(=O)N2CCN(c3nc(-c4ccccc4)c(C)s3)CC2)cc1,-4,-30,3.7µM*,4.1µM*,-4
C[n+]1cnc(-c2ccccc2)cc1-c1ccccc1,-2,14,-6%,-9%,-3
CCCCC1C(=O)N(c2ccccc2)N(c2ccccc2)C1=O,10,u,u,3.3µM*,10
Cc1ccc(NC(=O)c2ccc3ccccc3n2)cc1S(=O)(=O)N(C)C,79*,4,42%,159%,27*
CCOC(=O)c1c(C)[nH]c(CCC(=O)NCc2ccc(CC)cc2)c1C,x,-24,x,x,x
CCCCc1cc(=O)oc2cc(OC3CCCCC3=O)ccc12 (configuration not stated),18,-2,x,-20%,-3
CCOc1ccc2nc(NC3=NC(c4ccc(OC)cc4)CC(=O)N3)nc(C)c2c1 (configuration not stated),-16,-70*,u,10µM*,-1
Cc1cc(=O)n2c3ccccc3n(CC(O)CN3CCCCC3)c2c1C#N (configuration not stated),13,-87*,5%,u,1
CC(C)(CO)C(O)C(=O)NCCCC(=O)O (configuration not stated),x,x,-92%,-17%,x
COc1cccc(OCc2cc(C(=O)N(C)C3CC(C)(C)NC(C)(C)C3)no2)c1,27,-16,u,0%,-2
COC(=O)c1cc(C(=O)OCC(=O)NCc2cccs2)cc([N+](=O)[O-])c1,x,6,-16%,-14%,x
COc1ccc(NC(=O)c2cc3ccccc3[nH]2)cc1,64*,105,131%,114%,40*
Cc1cc(C(=O)Nc2cccc(-c3ccc(N4CCOCC4)nn3)c2)ccc1[N+](=O)[O-],x,-25,u,10µM*,x
Cc1ccc(NC(=S)/C(=C(\[O-])c2ccc(C)c([N+](=O)[O-])c2)[n+]2ccccc2)cc1C,149*,x,u,-93%,70*
